Results taken from PubChem BioAssay AID588726 (The Scripps Research Institute Molecular Screening Center, 2011).
“And” between values parts separate entries of the source, which are not always exact repeats. Equal entries are not always repeated. Hit rate of the full screen: of about 360,000 compounds, about 8,200 (2.3%) were called active. No stated cut-off is given here; in the data, active means inhibition above about 27%; inactive means the rest. Shown is part of a subset that was picked to be rich in actives.

These compounds were tested against Fructose-bisphosphate aldolase (Mycobacterium tuberculosis (strain ATCC 25618 / H37Rv)) (UniProt P9WQA3) (assay: M. tuberculosis aldolase activity blockers – biochemical, fluorescence, strain H37Rv, primary screen (AID 588726;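 further: 0% = vehicle and 100% = reference inhibitor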)). Conditions: purified M. tuberculosis FBA, fluorescence read-out, at 1 µM, hits give high values.
Fructose-bisphosphate aldolase (Mycobacterium tuberculosis (strain ATCC 25618 / H37Rv)), sequence (P9WQA3 whole entry, looked up): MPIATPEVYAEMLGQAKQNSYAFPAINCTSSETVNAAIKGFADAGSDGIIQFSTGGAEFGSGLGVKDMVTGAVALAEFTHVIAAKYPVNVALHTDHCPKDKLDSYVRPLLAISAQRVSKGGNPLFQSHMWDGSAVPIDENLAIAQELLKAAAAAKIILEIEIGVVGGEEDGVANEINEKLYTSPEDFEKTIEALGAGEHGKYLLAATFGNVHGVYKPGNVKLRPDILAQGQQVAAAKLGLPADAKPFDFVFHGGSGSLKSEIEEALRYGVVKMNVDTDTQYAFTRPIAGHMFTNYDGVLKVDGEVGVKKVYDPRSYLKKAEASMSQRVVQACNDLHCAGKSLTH

| Compound | inhibition |
| --- | --- |
| CCc1ccc(OCC(=O)N(Cc2ccccc2)C2CCS(=O)(=O)C2)cc1 (centres undefined) | 4.66% (inactive) |
| COc1cc(OC)c(C(=O)OC(C)C(=O)Nc2cc(C(F)(F)F)ccc2Cl)cc1OC (centres undefined) | -1.34% (inactive) |
| O=C(Nc1ccc(Cl)cc1)C1Cc2c(-c3ccc4c(c3)OCO4)ccnc2O1 (centres undefined) | 26.8% (inactive) |
| Cc1cccc2c1-c1sc(C(=O)NCCCN3CCc4ccccc4C3)cc1CO2 | 90.4% (active) |
| C=CCn1c(P(C)(=O)O)nc2ccccc21 | 1.11% (inactive) and 4.28% (inactive) |
| CC(C)c1ccc(Nc2nnc(SCC(=O)c3nnc(-c4ccccc4)o3)s2)cc1 | -2.05% (inactive) |
| CN(CCc1ccccn1)S(=O)(=O)c1ccc2c3c(cccc13)C(=O)N2 | 50.8% (active) |
| COc1ccc(C(=O)OCC(=O)Nc2ccc3[nH]c(=O)[nH]c3c2)c(OC)c1OC | 5.97% (inactive) |
| COc1ccccc1N1CCN(S(=O)(=O)CCNC(=O)c2ccc(OC(C)C)cc2)CC1 | -0.15% (inactive) |
| Cc1cccn2c(=O)c3cc(C(=O)NC4CCCCC4)sc3nc12 | 9.42% (inactive) |
| O=C(CCCCCn1c(=S)[nH]c2ccsc2c1=O)NC1CCCCC1 | 3.56% (inactive) |
| CCOC(=O)c1cnn(Cc2ccccc2Cl)c1N | -1.37% (inactive) |
| O=C(Nc1ccccc1C(=O)N1CCOCC1)C1CCC(=O)N1C1CCCC1 (centres undefined) | 0.4% (inactive) |
| O=C1NC(c2cc3c(cc2Cl)OCO3)Oc2ccccc21 (centres undefined) | 0.96% (inactive) |
| Cc1nc(-c2ccc(Cl)cc2)sc1C1(C)CC(c2ccc(Br)cc2)=NO1 (centres undefined) | -1.45% (inactive) |
| CC(C)Cc1ccc(-c2cc3nc(NCc4cccc(Cl)c4)ccn3n2)cc1 | 14.9% (inactive) |
| COc1nc(N=C(N)N)nc2c(C)cccc12 | 32.9% (active) |
| Cc1ccc(Nc2ccccc2N)cc1 | 8.06% (inactive) |
| O=C(NCC1CC1)c1onc(CSc2ccccc2)c1C(=O)NCC1CC1 | 3.54% (inactive) |
| O=C(Nc1cccnc1)c1noc2c1CCCCC2 | 1.31% (inactive) |
| Clc1ccc(C=NC23CN4CN(CN(C4)C2)C3)cc1 | 1.62% (inactive) |
| Cc1cc(=O)oc2c(C)c(OCC(=O)NCCN3CCOCC3)ccc12 | 16% (inactive) |
| CCN(CC)c1ncnc2c1ncn2[C@H]1CN(Cc2cccs2)C[C@@H](CO)O1 | 1.17% (inactive) |
| O=C(N/N=C\c1ccc(-c2ccc(Cl)c(Cl)c2)o1)C(=O)N1CCCC1 | 1.03% (inactive) |

| Compound | inhibition |
| --- | --- |
| COc1ccc(CCNC(=O)CCC(=O)NC2CCCCC2)cc1OC | 0.12% (inactive) |
| O=C(OCC(=O)N1CCCCCC1)c1ccc(Br)c(S(=O)(=O)N2CCOCC2)c1 | -1.57% (inactive) |
| CCc1ccc(C(=O)NC(=S)Nc2ccccc2N2CCOCC2)cc1 | 0.12% (inactive) |
| CCc1c(C)nc2c(OC)cccc2c1Cl | 6.78% (inactive) |
| Cc1cc(Cl)ccc1OCCCC(=O)NCc1ccccn1 | 1.44% (inactive) |
| CCCSc1nc2c(c(=O)n(C)c(=O)n2C)n1Cc1ccc(C)cc1 | 1.01% (inactive) |
| Cc1ccccc1CN1CCNC(=O)C1CC(=O)NCCC1=CCCCC1 (centres undefined) | 2.98% (inactive) |
| O=C(O[C@H]1[C@H](Cc2ccccc2)NS(=O)(=O)[C@H]2C[C@@H]3C=C[C@]12O3)c1ccc([N+](=O)[O-])cc1 | 1.68% (inactive) |
| CSc1cccc(NC(=O)C2CCCN2S(=O)(=O)c2ccc3c(c2)CCC(=O)N3)c1 (centres undefined) | 1.45% (inactive) |
| O=C(CSc1ncccn1)N1CCCC1 | 1.75% (inactive) |
| O=C(NCCc1ccccc1)c1c[nH]c2ccc(F)cc2c1=O | -1.25% (inactive) |
| Cc1cc(=O)oc2c(C)c(OCC(=O)NCCc3ccc(S(N)(=O)=O)cc3)ccc12 | 12.6% (inactive) |
| CC1CCCCN1C(=O)CCS(=O)(=O)Cc1ccccc1 (centres undefined) | -0.22% (inactive) |
| CCOc1ccc2nc(NCCNS(=O)(=O)c3ccccc3)c(C#N)cc2c1 | 40.1% (active) |
| Cn1c(SCC(=O)Nc2ccc(Br)cc2F)nnc1-c1ccco1 | 1.98% (inactive) |
| O=C(COc1ccc2c3c(c(=O)oc2c1)CCCC3)NCC(O)c1ccccc1 (centres undefined) | 15.8% (inactive) |
| O=C(NCCc1ccccn1)c1cc(-c2ccc(Cl)cc2)nc2ccccc12 | -0.88% (inactive) |
| O=C(NCc1cccc(Cl)c1)C1=CC=CN2CCS(=O)(=O)N=C12 | 30.5% (active) |
| Nc1c(-c2ccc(F)cc2)cnc2ncnn12 | 1.26% (inactive) |
| O=c1cc(-c2ccccc2)[nH]c2cc(F)ccc12 | 5.51% (inactive) |
| CC1(C)CC2CC(C)(CN2c2ncnc3ccc(Br)cc23)C1 (centres undefined) | 6.02% (inactive) |
| CC(C)(C)Nc1c(-c2cccs2)nc2ccccn12 | 76.1% (active) |
| COc1cccc(NC(=O)CSc2nnc(C3CCCCC3)n2N)c1 | -1.25% (inactive) |
| COc1ccc(-n2cnc3cc(NCc4ccco4)ccc32)cc1 | -1.49% (inactive) |

| Compound | inhibition |
| --- | --- |
| CN(C(=O)c1ccccn1)c1nnc(-c2ccccn2)s1 | 31.6% (active) |
| O=C(Nc1cccc(Cl)c1)c1cncn1-c1ccc(F)cc1 | 6.15% (inactive) |
| CCOC(=O)c1ccc(-c2ccc3ncnc(N(C)Cc4sccc4C)c3c2)o1 | 171% (active) |
| CC(=O)Nc1ccc(S(=O)(=O)NCCC(=O)N2CCN(c3ccccc3Cl)CC2)cc1 | 3.53% (inactive) |
| OC[C@@H]1CN(Cc2cccs2)C[C@H](n2cnc3c(NC4CCCC4)ncnc32)O1 | -0.13% (inactive) |
| C=CCOc1ccc(/C=C/C(=O)OCC(=O)NCC2CCCO2)cc1 (centres undefined) | 1.08% (inactive) |
| CC(=O)Nc1ccc(-c2nc3ccccc3o2)cc1 | 60.6% (active) |
| O=C(N/N=C/c1cccc([N+](=O)[O-])c1)C1CC(=O)N(c2ccc(Br)cc2)C1 (centres undefined) | 2.78% (inactive) |
| OC[C@@H]1CN(Cc2ccc3c(c2)OCO3)C[C@H](n2cnc3c(NCc4ccco4)ncnc32)O1 | 0.71% (inactive) |
| Cc1ccc(C)c(C(O)c2ncc(-c3cccc4ccccc34)[nH]2)c1 (centres undefined) | 23.2% (inactive) |
| COC(=O)C1NN=C(C(=O)c2ccc(Br)cc2)C1c1cccc(Br)c1 (centres undefined) | -2.34% (inactive) |
| CCOC(=O)COc1ccc(Cl)cc1C1NC(=O)NC(C)=C1C(C)=O (centres undefined) | 0.97% (inactive) |
| Nn1c(SCC(=O)Nc2nccs2)nncc1=O | -1.98% (inactive) |
| Cc1ccc(C(=O)OCC(=O)Nc2ccc(Cl)cn2)cc1S(=O)(=O)N1CCOCC1 | -2.24% (inactive) |
| CCOC(=O)c1c(C)oc2cc(Br)c(OCC(N)=O)cc12 | 5.33% (inactive) |
| CCCc1cc(=O)[nH]c(SCC(=O)Nc2ccc(S(=O)(=O)N3CCCC3)cc2)n1 | 1.25% (inactive) |
| N#CC1(C#N)C(C(=O)C23CC4CC(CC(C4)C2)C3)C12CCOCC2 (centres undefined) | 1.25% (inactive) |
| O=C(O)C1CCCCC1C(=O)N1CCN(S(=O)(=O)c2ccc(F)cc2)CC1 (centres undefined) | -1.39% (inactive) |
| COC(=O)c1cc(OC)c(OC)cc1NC(=O)C1CCCO1 (centres undefined) | 15.2% (inactive) |
| COc1ccccc1CCNC(=O)C1CCN(C(=O)/C=C/c2ccccc2)CC1 | 81.2% (active) |
| O=C(NCc1cccnc1)c1cc(C2CCCN(C(=O)C3CCCCC3)C2)on1 (centres undefined) | 1.09% (inactive) |
| CC(C)(C)c1ccc(C(=O)NCC(=O)OCN2C(=O)c3ccccc3C2=O)cc1 | -0.24% (inactive) |
| O=C(O)CCN1C(=O)CC2(CCCCC2)C1=O | 1.19% (inactive) |
| Cc1ccc(NC(=O)CN(C)C(=O)COC(=O)C(C)(C)Oc2ccc(Cl)cc2)cc1 | 2.5% (inactive) |

| Compound | inhibition |
| --- | --- |
| COc1ccc2c(c1)OC(O)(C(F)(F)C(F)F)CC2=O (centres undefined) | -0.78% (inactive) |
| COc1ccc(CNC(=O)c2ccc(NS(=O)(=O)c3ccc4[nH]c(=O)[nH]c4c3)cc2)cc1OC | -1.09% (inactive) |
| Cc1ccc(CCCOC(=O)C[N+]2(C)CCCC2)cc1 | 2.21% (inactive) |
| C[C@]1(C(=O)NCCc2c[nH]c3ccccc23)C=C[C@@H](Cc2ccccc2)N1C(=O)c1ccccc1 | -0.23% (inactive) |
| O=C(CNC(=O)c1ccccc1Br)NCCSc1ccc(Br)cc1 | 2.75% (inactive) |
| COc1cc(OC)c(S(=O)(=O)Nc2ccccc2C(=O)O)cc1S(=O)(=O)Nc1ccccc1C(=O)O | 30.9% (active) |
| CC1=NN(C(=O)c2ccc(Br)cc2)C(O)(c2ccccc2)C1 (centres undefined) | -1.19% (inactive) |
| CCCCc1cc(=O)oc2cc(C)cc(OCc3nn[nH]n3)c12 | 183% (active) |
| Cc1ccsc1C(=O)N[C@@H](C)c1nnc2ccccn12 | 51.8% (active) |
| COc1cccc(C2CC(c3cccs3)=NN2C(=O)CSC2=NCCS2)c1OC (centres undefined) | 6.98% (inactive) |
| CC(C)N1CCC(NC(=O)Nc2ccccc2)CC1 | 0% (inactive) |
| CSc1ncnc2c1ncn2CC(=O)C1CCC2C3CCC4=CC(=O)CCC4(C)C3CCC12C (centres undefined) | -0.85% (inactive) |
| CCCCCn1c(=O)c(C(=O)OCC)c(Cl)c2ccccc21 | 1.96% (inactive) |
| Nc1ccc(-c2nnc(-c3ccc(-c4ccccc4)cc3)o2)cc1 | 62.9% (active) |
| COCC1CCCN(Cc2cn[nH]c2-c2cc3ccccc3o2)C1 (centres undefined) | 0.03% (inactive) |
| CCCCNC(=O)c1ccc(-n2c(=S)[nH]c3ccccc3c2=O)cc1 | -2.52% (inactive) |
| CC(C)(C)OC(=O)Nc1ccc([C@@H](NC(=O)OC(C)(C)C)C(=O)OC(C)(C)C)cc1 | -1.85% (inactive) |
| Cc1cc(C)cc(NC(=O)CCN2C(=O)c3ccccc3C2=O)c1 | 0.74% (inactive) |
| COc1cc(N)c(Cl)cc1C(=O)OCC(=O)c1ccc2c(c1)NC(=O)CO2 | -2.6% (inactive) |
| COc1ccc(C(=O)C2CCCN(C(=O)c3cnsn3)C2)c(C)c1 (centres undefined) | 2.56% (inactive) |
| COC(=O)C1(CCSC)NC(c2ccc(OC)cc2OC)C2C(=O)N(c3cccc(C(C)=O)c3)C(=O)C21 (centres undefined) | 1.37% (inactive) |
| N#Cc1c(N)n(CCOC(=O)c2ccc(Cl)cc2)c2nc3ccccc3nc12 | 69.1% (active) |
